Screening data as filed in PubChem.
ELG1 genotox = induces genotoxicity in HEK293T cells with luciferase-tagged ELG1 | HEK293T ELG1-luciferase reporter, luminescence, 16 h | Potency, µM (series often up to 46 µM), most hits filed as activators | 330,000 tested, 1.3% active; note: nearly all actives have a fitted effect of over 60% in size
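After overnight (16 hr) compound treatment at 37 °C, ELG1-luciferase HEK293T cells were lysed with ONE-Glo; luminescence quantified 30 min later at room temperature.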
FLuc modulator = counter-screen for miR-21 project: firefly luciferase inhibitors or activators. P08659. purified FLuc, Km substrates, luminescence inhibition. Potency, µM (series often up to 57.5 µM), most hits filed as inhibitors. 360,000 tested, 6.9% active; note: nearly all actives have a fitted effect of over 55% in size
Target sequence (P08659 whole entry, looked up): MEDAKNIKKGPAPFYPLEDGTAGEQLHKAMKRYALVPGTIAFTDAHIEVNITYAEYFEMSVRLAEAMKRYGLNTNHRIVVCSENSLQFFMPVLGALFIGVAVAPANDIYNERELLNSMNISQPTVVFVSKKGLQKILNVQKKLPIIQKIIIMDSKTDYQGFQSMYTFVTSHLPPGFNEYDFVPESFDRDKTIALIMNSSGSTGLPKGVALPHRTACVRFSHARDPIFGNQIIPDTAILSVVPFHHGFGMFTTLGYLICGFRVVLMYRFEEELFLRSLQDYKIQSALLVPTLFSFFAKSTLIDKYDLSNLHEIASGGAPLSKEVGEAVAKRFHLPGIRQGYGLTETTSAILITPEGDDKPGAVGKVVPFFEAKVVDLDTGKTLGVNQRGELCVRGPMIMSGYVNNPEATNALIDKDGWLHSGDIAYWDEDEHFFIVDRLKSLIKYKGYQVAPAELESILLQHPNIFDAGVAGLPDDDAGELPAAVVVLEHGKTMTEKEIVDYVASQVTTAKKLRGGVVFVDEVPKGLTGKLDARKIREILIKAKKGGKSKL
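Biochemical qHTS of compounds, final roughly 60 µM downward over six points, against 10 nM purified firefly luciferase using Km concentrations of substrates (10 uM D-luciferin, 10 uM ATP) in Tris acetate pH 7.5 buffer; luminescence output.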
SMN2 splice up = increases expression of the SMN2 splice variant; AID 1458; Potency, µM (highest dose often 46.1 µM), most hits filed as activators; 210,000 tested, 2.8% active; HEK293 SMN2-luciferase splicing reporter, luminescence, 30-36 h; note: nearly all actives have a fitted effect of over 55% in size
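qHTS luciferase splicing reporter: luminescence rises when SMN2 exon 7 is included in transfected HEK293 cells. Compound exposure lasted 30-36 h at 37C, with 4.5 mM final sodium butyrate as control, followed by a ONE-Glo read.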
Rab9 prom act = Rab9 promoter activation | Huh7 Rab9 promoter-luciferase reporter, luminescence, 24 h | Potency, µM (doses to about 9.22 µM), actives largely listed as activators | 320,000 tested, 2.8% active | AID 485297; note: nearly all actives have a fitted effect of over 60% in size
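Stable Rab9-luc Huh7, 1500 cells/well, 2 h settle; cmpd in DMSO, 24 h, 37 °C/5% CO2; luciferase reagent 10 min RT; luminescence.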
NPC1 promoter act = activates the NPC1 promoter; 320,000 tested, 2.4% active; Huh7 NPC1 promoter luciferase reporter, 24 h; Potency, µM (highest dose often 9.22 µM), usual class: activators; note: nearly all actives have a fitted effect of over 60% in size
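Luminescence from an NPC1 promoter-driven luciferase reporter in stably transfected Huh7 cells was measured after 24 h compound treatment at 37 °C, followed by 10 min ambient incubation with luciferase detection reagent.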
Numbers stand for hits; . = inactive; ? = inconclusive; / = no result given; [ ] = dose if it differs, or a comment. This is a sample that favours compounds with a hit; in the whole collection about 7.5% have one here. Calls come from the whole dose curve; as a rule, active = well fitted curve in the direction sought with a large enough effect; inconclusive = small, poorly fitted or top-dose-only effect, or another doubt; inactive = no such curve, though single readings can be large; an effect the other way counts as inactive or inconclusive.

SMILES | ELG1 genotox | FLuc modulator | SMN2 splice up | Rab9 prom act | NPC1 promoter act
O=C(Nc1nccs1)c1ccc(N2C(=O)[C@@H]3[C@H](C2=O)[C@H]2C=C[C@@H]3C2)cc1 | ? | 26.9µM | / | 3.55µM | 2.51µM
COC(=O)c1ccc(NC(=O)COc2ccc3c(c2)OCO3)cc1 | . | . | / | . | .
CCOC(=O)C(=CNc1ccc(C)cc1C)C(=O)OCC | . | 15.1µM | . | . | .
COc1ccccc1Nc1ncc2c(n1)CCN(Cc1cc(F)cc(F)c1)C2 | / | . | / | / | /
O=C(OCc1nc2ccccc2s1)c1cccc(S(=O)(=O)N2CCOCC2)c1 | ? | 8.5µM | . | . | .
O=C(Nc1ccccc1C(=O)O)c1ccc(Cl)c(S(=O)(=O)N2CCOCC2)c1 | . | 6.7µM | . | . | .
CC(C)CN(C(=O)c1cccc(S(=O)(=O)N2CCN(C)CC2)c1)C1CCS(=O)(=O)C1 (configuration not stated) | . | . | / | . | .
CC(C)COc1ccc(C(=O)Nc2ccc([N+](=O)[O-])cc2)cc1 | . | . | . | . | .
C=CCOC(=O)c1sc(NC(=O)c2ccc(OC)cc2)nc1C | ? | ? | ? | . | .
CC(=O)c1sc(NC(=O)c2ccc(F)c(S(=O)(=O)N3CCOCC3)c2)nc1C | . | 19µM | / | . | .
COc1ccc(-c2nnc(SCc3ccccn3)n2C)cc1 | ? | ? | . | ? | .
O=S(=O)(c1ccc(NC(=S)N/N=C/c2ccc(O)c(O)c2)cc1)N1CCOCC1 | . | 17µM | / | . | .
NC(=O)C[C@@H](N)c1nn[nH]n1 | / | / | .[9.22 µM] | / | /
O=C(c1ccc(Cl)cc1)N1CCN(S(=O)(=O)/C=C/c2ccccc2)CC1 | . | . | / | . | .
CCOc1ccccc1NC(=O)N1CCc2cc(S(=O)(=O)N3CCC(C)CC3)ccc21 | / | . | . | / | /
O=C(N/N=C/c1ccc(OC(F)F)cc1)c1ccc(Br)cc1 | . | ? | . | . | .
COc1ccc(-c2cc(C(=O)NNC(=S)NC(=O)c3c(-c4ccccc4)noc3C)[nH]n2)cc1 | . | 9.53µM | . | . | .
CCN(CC)CCCn1c2c(c(SCC(=O)N3CCc4ccccc43)nc1=O)CCC2 | . | . | / | . | .
Cc1ccc2scc(N3CCC(C)CC3)c(=O)c2c1 | / | 1.2µM | / | / | /
COc1ccc(C(=O)Nc2cccc(OC(=O)c3ccc(C)c(C)c3)c2)cc1 | . | 10.7µM | ? | . | ?
Oc1c(N=Nc2ccc(F)cc2)ccc2ccccc12 | 2.1µM | 0.6µM | / | 4.5µM | 3.2µM
Cc1ccnc(Nc2nc3ccccc3o2)n1 | 1.2µM | 3µM | 2.5µM | 0.4µM | ?
Cc1ccc(/C(N)=N/OC(=O)c2ccc(C)cc2Cl)cc1 | ? | 0.85µM | ? | 0.71µM | 1.1µM
Cc1ccc(-c2nnc(SCC#CCOC(=O)c3cccs3)o2)cc1 | . | 19µM | . | . | .
Cc1ccc(C(=O)Nc2cccc(C(=O)N3CCN(C)CC3)c2)cc1 | ? | 9.5µM | 11µM | 4.5µM | 3.2µM
SMILES | ELG1 genotox | FLuc modulator | SMN2 splice up | Rab9 prom act | NPC1 promoter act
Clc1ccc2nc(N3CCN(c4ccccc4)CC3)sc2c1 | ? | 0.6µM | 3.2µM | 0.89µM | 1.4µM
CC(=O)Nc1ccc(NC(=O)c2cc(-c3ccccc3)nc3ccccc23)cc1 | . | ? | / | . | .
CCOc1cnc(-c2c(-c3c(F)cccc3Cl)noc2C)o1 | . | . | . | . | .
CC(C)C(=O)Nc1ccc(NC(=O)c2ccccc2Cl)nc1 | 16µM | 21µM | / | 3.2µM | ?
Oc1cccc(Nc2cc(-c3ccccc3)ncn2)c1 | / | 16.9µM | / | / | /
c1ccc2c(c1)ncn2CCOCCOCCn1cnc2ccccc21 | . | . | . | . | .
O=C(COc1ccccc1)Nc1nnc(S(=O)(=O)N2CCCC2)s1 | . | . | / | . | .
CSC(=S)N/N=C/c1ccc(Br)cc1 | . | . | . | . | .
Nc1nc2cc3ccccc3cc2[nH]c1=O | . | . | / | . | .
COc1ccc(CCC(=O)OCC(=O)Nc2ccc(OC)c(OC)c2)cc1OC | . | . | / | . | .
Cc1ccc(/C=N/NC(=O)c2ccco2)cc1 | ? | 3.8µM | / | 1.4µM | 1.8µM
CC(=O)Oc1oc(-c2ccccc2)nc1/C=N/c1ccccn1 | ? | 21µM | ? | . | .
Fc1ccc(C(CCCn2nnc(-c3cccnc3)n2)c2ccc(F)cc2)cc1 | . | . | / | . | .
CC(=O)N1CCN(S(=O)(=O)c2cccc(C(=O)NCc3ccc(F)cc3)c2)CC1 | . | / | / | / | /
CCCCCc1nnc(NC(=O)C2=COCCO2)s1 | ? | 19µM | / | 2.24µM | 2.82µM
Cc1ccc(NC(=S)NNc2ccc([N+](=O)[O-])cc2S(=O)(=O)Nc2ccccc2C(=O)O)cc1C | . | ? | . | . | .
COC(=O)C(Cc1c[nH]c2ccccc12)NC(=O)c1cc(-c2ccc(OC)c(OC)c2)oc1C (configuration not stated) | . | . | . | . | .
COCCn1c(C)cc(C(=O)CSc2nc3ccccc3c(=O)[nH]2)c1C | ? | 5.36µM | ? | 1.58µM | 1.78µM
CCNC(=S)Nc1ccc(Cc2nc3ccccc3[nH]2)cc1 | . | . | / | . | .
Clc1ccc(-c2nnc(-c3ccccc3)o2)c(Cl)c1 | ? | 0.43µM | 2.5µM | 0.89µM | 0.4µM
Fc1ccccc1CSc1nc2ncccc2[nH]1 | 10µM | 15µM | 22µM | ? | ?
COc1ccc(CCNC(=O)c2cc3ccccn3n2)c(OC)c1OC | . | . | . | . | .
CC(NC(=O)c1cc(-c2ccc(Cl)cc2)on1)c1ccccc1 (configuration not stated) | / | . | . | / | /
CCOC(=O)c1ccc(N2CCN(C(=O)c3ccccc3)CC2)c(NC(=O)c2ccco2)c1 | . | . | / | . | .
Cc1ccc(C(=O)Nc2nc(C)c(C(=O)Nc3ccc4c(c3)CCC4)s2)cc1 | 18.4µM | 15.1µM | 5.62µM | . | .
SMILES | ELG1 genotox | FLuc modulator | SMN2 splice up | Rab9 prom act | NPC1 promoter act
COC(=O)c1ccc(CO/N=C/c2ccccc2OC)cc1 | . | . | / | . | .
COc1ccc(NC(=O)COCc2cc(-c3cccs3)on2)cc1 | / | . | / | / | /
CCc1ccc(C(=O)CSc2n[nH]c(C)n2)cc1 | . | 21.3µM | . | ? | .
O/N=C/c1cc(Br)cc(Br)c1OCc1ccccc1 | . | . | . | . | .
O=C(Nc1ccc(Cl)cn1)c1ccc2nccnc2c1 | ? | 12µM | / | ? | 1.6µM
O=[N+]([O-])c1ccccc1/C=N/NC1=NS(=O)(=O)c2ccccc21 | . | ? | . | . | .
Cc1ccc2occ(/C=C/C(=O)c3ccccc3O)c(=O)c2c1 | . | ? | . | . | ?
Oc1c(Br)cc(Br)cc1C=Nc1ccc2[nH]ncc2c1 | . | . | / | . | .
Cc1ccc(C[C@@H](NS(=O)(=O)c2ccc(C(=O)O)cc2)C(=O)O)cc1 | / | . | / | . | .
O=C(N/N=C/c1cccc(OC(=O)N2CCOCC2)c1)c1cccs1 | . | 9.5µM | . | . | .
CCOC(=O)CSc1nc2ccccc2c(=O)n1C | . | . | ? | . | .
